Source: PubChem BioAssay (NCI)
Compounds without any hit were thinned out: in the full panel of roughly 79,000, 15% have a hit. Unmarked numbers belong to inactive results. The source made the active and inactive calls. Rule as the data show it: active = growth inhibition above about 70%; inactive = the rest. Where a SMILES comes first, the peptide text is derived from it. [ ]: non-standard residue; d: D form. ξ: configuration not given here. ξH = NC(Cc1c[nH]cn1)C(=O)O

Key:
[1] = NCI Yeast Anticancer Drug Screen. Data for the rad50 strain (AID 155);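 also: 0% = growth of vehicle-only cultures of the same strain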; conditions: S. cerevisiae rad50 strain growth inhibition; at 50.0 µM; stronger effect = higher value
In short: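 Inhibition values express reduced yeast growth in compound-treated cultures relative to vehicle-treated controls.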

[2] = NCI Yeast Anticancer Drug Screen. Data for the mec2-1 strain (AID 157); conditions: S. cerevisiae mec2-1 strain, at 50.0 µM, stronger effect = higher value
In short: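 Mutant yeast (mec2-1) grown with compound; growth inhibition relative to vehicle control reported.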

[3] = NCI Yeast Anticancer Drug Screen. Data for the sgs1 mgt1 strain (AID 161);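 also: 0% = growth of cultures given vehicle only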; conditions: S. cerevisiae sgs1 mgt1 strain, at 50.0 µM, stronger effect = higher value
In short: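 Compounds are added to genetically altered yeast, and growth is compared with cultures given vehicle alone to give percent inhibition.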

[4] = NCI Yeast Anticancer Drug Screen. Data for the cln2 rad14 strain (AID 165);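 also: 0% = growth equal to vehicle treated cultures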; conditions: S. cerevisiae cln2 rad14 strain, at 50.0 µM, stronger effect = higher value
In short: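 Readout is yeast growth inhibition versus vehicle-treated controls, using a strain with cln2 and rad14 alterations exposed to compound.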

[5] = NCI Yeast Anticancer Drug Screen. Data for the bub3 strain (AID 167); conditions: S. cerevisiae bub3 mutant strain, at 50.0 µM, stronger effect = higher value
In short: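 Steps: expose the mutant yeast strain to compound; grow alongside vehicle-treated cultures; measure growth; express inhibition against the vehicle cultures.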

[6] = NCI Yeast Anticancer Drug Screen. Data for the mlh1 rad18 strain (AID 175); conditions: S. cerevisiae mlh1 rad18 strain growth inhibition; at 50.0 µM; stronger effect = higher value
In short: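 Genetically defined yeast (DNA repair-deficient) exposed to compounds; growth inhibition determined relative to vehicle.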

O=C(O)c1nc(Cl)c(Cl)[nH]c1=O
growth inhibition [1]: -15.3% | growth inhibition [2]: -29.6% | growth inhibition [3]: 8.6% | growth inhibition [4]: -65.6% | growth inhibition [5]: 2.5% | growth inhibition [6]: 3.6%

CCNc1nc2c(=O)n(C)c(=O)n(C)c2s1
growth inhibition [1]: -31% | growth inhibition [2]: -26.2% | growth inhibition [3]: -4.05% | growth inhibition [4]: -6.2% | growth inhibition [5]: -10.6% | growth inhibition [6]: -5.65%

O=C(CCCN1CCC(Nc2ccccc2)(c2nnnn2C2CCCCC2)CC1)c1ccc(F)cc1
growth inhibition [1]: -7.05% | growth inhibition [2]: -16.2% | growth inhibition [3]: 0.3% | growth inhibition [4]: 11.1% | growth inhibition [5]: 1.25% | growth inhibition [6]: 7.15%

O=C(NCCCCCCNC(=O)NCc1ccc(Cl)c(Cl)c1)NCc1ccc(Cl)c(Cl)c1
growth inhibition [1]: 13.6% | growth inhibition [2]: 4% | growth inhibition [3]: -3.8% | growth inhibition [4]: -3.8% | growth inhibition [5]: -1.9% | growth inhibition [6]: 16.9%

CN1CCOC1(C)CO (stereo unspecified)
growth inhibition [1]: 3.85% | growth inhibition [2]: -16.7% | growth inhibition [3]: -10.3% | growth inhibition [4]: -20.6% | growth inhibition [5]: -8.5% | growth inhibition [6]: -55%

FC(F)(F)c1ccc(C(Nc2nncs2)Nc2nncs2)cc1
growth inhibition [1]: -6.9% | growth inhibition [2]: -6.7% | growth inhibition [3]: -4.5% | growth inhibition [4]: -8.35% | growth inhibition [5]: 7.6% | growth inhibition [6]: 0.75%

c1ccc(-c2cc(-c3ccncc3)cc(-c3ccncc3)n2)cc1
growth inhibition [1]: 3.85% | growth inhibition [2]: -21% | growth inhibition [3]: 9.4% | growth inhibition [4]: 18.6% | growth inhibition [5]: -1.9% | growth inhibition [6]: -85.2%

COc1ccc2[nH]c3c4c(ccc3c2c1)C(=O)C=CC4=O
growth inhibition [1]: 19.8% | growth inhibition [2]: 18.3% | growth inhibition [3]: 12% | growth inhibition [4]: -1.05% | growth inhibition [5]: 9.45% | growth inhibition [6]: 17.6%

Nc1c(S(=O)(=O)O)cc(Br)c2c1C(=O)c1ccccc1C2=O
growth inhibition [1]: 54.5% | growth inhibition [2]: 15.8% | growth inhibition [3]: 38.7% | growth inhibition [4]: 38% | growth inhibition [5]: 45.8% | growth inhibition [6]: 56.4%

Nc1ccc(-c2nc3ccc(N)cc3[nH]2)cc1
growth inhibition [1]: -17.1% | growth inhibition [2]: -17.9% | growth inhibition [3]: -18.1% | growth inhibition [4]: 6.45% | growth inhibition [5]: -4% | growth inhibition [6]: -18.2%

Cc1ccc(N2CCN(c3ccc(C)cc3)C2=C2N(c3ccc(C)cc3)CCN2c2ccc(C)cc2)cc1
growth inhibition [1]: 78.5% (active) | growth inhibition [2]: 20.4% | growth inhibition [3]: 56.5% | growth inhibition [4]: 34.1% | growth inhibition [5]: 37.1% | growth inhibition [6]: 19.6%

Cc1ccc(N2C(=O)CC3(CCCC3)C2=O)cc1Cl
growth inhibition [1]: 14.6% | growth inhibition [2]: -2% | growth inhibition [3]: -6.05% | growth inhibition [4]: 5.95% | growth inhibition [5]: 5% | growth inhibition [6]: 21.6%

CCC(C(=O)O)C1=CCCc2c(C)ccc(C)c21 (stereo unspecified)
growth inhibition [1]: 23.6% | growth inhibition [2]: 13.2% | growth inhibition [3]: 21.6% | growth inhibition [4]: 25.3% | growth inhibition [5]: 11.7% | growth inhibition [6]: 23.2%

CC(=O)Nc1ccc(/C=N/NS(=O)(=O)c2ccc(C)cc2)cc1
growth inhibition [1]: 0.3% | growth inhibition [2]: 34.7% | growth inhibition [3]: 16.9% | growth inhibition [4]: -1.85% | growth inhibition [5]: 30.6% | growth inhibition [6]: 17.1%

O=C(CSc1nnc(Cc2ccccc2)o1)Nc1ccccc1
growth inhibition [1]: -28.1% | growth inhibition [2]: 0.05% | growth inhibition [3]: -38.6% | growth inhibition [4]: -13.3% | growth inhibition [5]: -35.5% | growth inhibition [6]: -27.1%

COc1ccc(N(N=Nc2ccccc2)C(C)=O)cc1
growth inhibition [1]: -2.05% | growth inhibition [2]: 2% | growth inhibition [3]: 30.9% | growth inhibition [4]: -4.75% | growth inhibition [5]: -16.7% | growth inhibition [6]: 11.9%

Cc1ccc(C(C)(CCC(=O)O)c2ccc(C)o2)o1
growth inhibition [1]: 36.2% | growth inhibition [2]: 12.2% | growth inhibition [3]: 7.35% | growth inhibition [4]: 45.2% | growth inhibition [5]: 8.5% | growth inhibition [6]: 25.4%

COC(CN(C)C(=S)Nc1cccc2ccccc12)OC
growth inhibition [1]: -31.9% | growth inhibition [2]: -74% | growth inhibition [3]: -23.6% | growth inhibition [4]: -11.7% | growth inhibition [5]: -6.2% | growth inhibition [6]: -30.9%

NC(C(=O)O)c1ccc(C(=O)O)cc1 (stereo unspecified)
growth inhibition [1]: 30.7% | growth inhibition [2]: 15.6% | growth inhibition [3]: -5.55% | growth inhibition [4]: 18.8% | growth inhibition [5]: -7.6% | growth inhibition [6]: 20.5%

O=c1[nH]cnc2sc3c(c12)CCC3
growth inhibition [1]: 30.6% | growth inhibition [2]: 6.9% | growth inhibition [3]: 14.2% | growth inhibition [4]: 13.4% | growth inhibition [5]: 3.1% | growth inhibition [6]: 1.55%

NCC(=O)NC(Cc1cnc[nH]1)C(=O)NCC(=O)O (stereo unspecified) (H-Gly-[ξH]-Gly-OH)
growth inhibition [1]: -3.45% | growth inhibition [2]: 7.9% | growth inhibition [3]: -0.2% | growth inhibition [4]: -31.6% | growth inhibition [5]: 6.2% | growth inhibition [6]: 5.15%

COc1cccc(NC(=O)CC(=O)N/N=C/c2ccc(N(CCC#N)CCC#N)c(I)c2)c1
growth inhibition [1]: 29.6% | growth inhibition [2]: 8.95% | growth inhibition [3]: 7.7% | growth inhibition [4]: 9.55% | growth inhibition [5]: -5.55% | growth inhibition [6]: 28.7%

CC(=O)OCC1OC(n2c(C)c(C(C)=O)c(-c3ccc(Cl)cc3)c(C#N)c2=S)C(OC(C)=O)C(OC(C)=O)C1OC(C)=O (stereo unspecified)
growth inhibition [1]: -37.9% | growth inhibition [2]: -9.55% | growth inhibition [3]: -2.1% | growth inhibition [4]: 12.2% | growth inhibition [5]: 9.15% | growth inhibition [6]: -2.65%

COC(=O)c1nc(N)nc(C(=O)OC)c1C(=O)c1cccc2ccccc12
growth inhibition [1]: -33.5% | growth inhibition [2]: -26.1% | growth inhibition [3]: 1.65% | growth inhibition [4]: -26.8% | growth inhibition [5]: -33.3% | growth inhibition [6]: -20.9%

Cc1cc(C)c(NS(=O)c2cccc(Cl)c2)c(C)c1 (stereo unspecified)
growth inhibition [1]: -29.1% | growth inhibition [2]: -26.3% | growth inhibition [3]: -59.2% | growth inhibition [4]: 1.35% | growth inhibition [5]: -35.2% | growth inhibition [6]: -50.2%

C/C=C/C=C/CC
growth inhibition [1]: 8.75% | growth inhibition [2]: -12.3% | growth inhibition [3]: -5.4% | growth inhibition [4]: 16.2% | growth inhibition [5]: 16.9% | growth inhibition [6]: -22.6%

O=C(Nc1ccc(Cl)cc1)Nc1nnc(-c2cc([N+](=O)[O-])cc([N+](=O)[O-])c2)o1
growth inhibition [1]: -2.1% | growth inhibition [2]: 20.8% | growth inhibition [3]: 28.8% | growth inhibition [4]: -13.3% | growth inhibition [5]: -32.6% | growth inhibition [6]: -2.25%

Cc1cccc2c1Oc1ccccc1C2NC(=O)OCCc1ccccc1 (stereo unspecified)
growth inhibition [1]: -14.3% | growth inhibition [2]: -8.25% | growth inhibition [3]: -7.25% | growth inhibition [4]: -9.15% | growth inhibition [5]: -8.05% | growth inhibition [6]: 1.25%

Cc1cc(Cl)ccc1NC(=O)Nc1c(Oc2ccc(Cl)cc2)ccc(Cl)c1S(=O)(=O)O
growth inhibition [1]: 76.8% (active) | growth inhibition [2]: 36.8% | growth inhibition [3]: 55.5% | growth inhibition [4]: 3.85% | growth inhibition [5]: -0.75% | growth inhibition [6]: 45.9%

CC(=O)Oc1cc2c(cc1OC(C)=O)C1(C)CCC2(C)c2cc(OC(C)=O)c(OC(C)=O)cc21
growth inhibition [1]: 1.6% | growth inhibition [2]: 0.2% | growth inhibition [3]: 3.6% | growth inhibition [4]: 9.55% | growth inhibition [5]: -2.7% | growth inhibition [6]: 14.3%

[N-]=[N+]=Nc1ccc(S(=O)(=O)Oc2cc(OS(=O)(=O)c3ccc(N=[N+]=[N-])cc3)cc(OS(=O)(=O)c3ccc(N=[N+]=[N-])cc3)c2)cc1
growth inhibition [1]: 4% | growth inhibition [2]: 16.1% | growth inhibition [3]: 10.6% | growth inhibition [4]: 8% | growth inhibition [5]: -5.9% | growth inhibition [6]: 14.1%

CSC1(SC)CCCCCCCCCCC1
growth inhibition [1]: -19.8% | growth inhibition [2]: -17.2% | growth inhibition [3]: -17.9% | growth inhibition [4]: -15.9% | growth inhibition [5]: -34.9% | growth inhibition [6]: -29.4%

c1ccc2cc(Nc3ccc(Nc4ccc5ccccc5c4)cc3)ccc2c1
growth inhibition [1]: 0.25% | growth inhibition [2]: 4.4% | growth inhibition [3]: 12.3% | growth inhibition [4]: 14.7% | growth inhibition [5]: 27.2% | growth inhibition [6]: 2.6%

Cc1ccnc(N=C(N)Nc2cc(C)ccn2)c1
growth inhibition [1]: 19.6% | growth inhibition [2]: 26.4% | growth inhibition [3]: 13.1% | growth inhibition [4]: 11.2% | growth inhibition [5]: 6.75% | growth inhibition [6]: 8.85%

O/N=C1/CCCCC1NO (stereo unspecified)
growth inhibition [1]: -17.9% | growth inhibition [2]: -22.9% | growth inhibition [3]: -32.2% | growth inhibition [4]: 15.7% | growth inhibition [5]: -10.8% | growth inhibition [6]: -19.7%

Cc1ccc(S(=O)(=O)N/N=C(\C(=N/OCc2ccccc2)c2ccccc2)c2ccccc2)cc1
growth inhibition [1]: 43.4% | growth inhibition [2]: -3.75% | growth inhibition [3]: 27.6% | growth inhibition [4]: 14.8% | growth inhibition [5]: 10.8% | growth inhibition [6]: 9.65%

Cc1ccnc(N(C)CCN2CCCCC2)c1
growth inhibition [1]: 2.75% | growth inhibition [2]: 8.15% | growth inhibition [3]: 7.3% | growth inhibition [4]: -34.5% | growth inhibition [5]: 12.4% | growth inhibition [6]: -20.8%

CCCNC=O
growth inhibition [1]: -6.8% | growth inhibition [2]: -7.85% | growth inhibition [3]: -13.8% | growth inhibition [4]: -14.4% | growth inhibition [5]: -5.1% | growth inhibition [6]: -5%

CC(=O)/C(C)=C\c1ccc(C(C)C)cc1
growth inhibition [1]: 8.85% | growth inhibition [2]: -12.7% | growth inhibition [3]: -10.9% | growth inhibition [4]: -7.2% | growth inhibition [5]: 10.9% | growth inhibition [6]: -1.55%

COC(=O)c1c2c(cc3c1CC1(Cc4cc5c(c(C=O)c4C1)CCC5)C3)CCC2 (stereo unspecified)
growth inhibition [1]: -50.6% | growth inhibition [2]: -23.4% | growth inhibition [3]: 8.25% | growth inhibition [4]: 1.55% | growth inhibition [5]: 14.4% | growth inhibition [6]: 4.8%

C=CS(=O)(=O)CCOc1ccc(Cl)cc1Cl
growth inhibition [1]: 98.8% (active) | growth inhibition [2]: 99.2% (active) | growth inhibition [3]: 99.7% (active) | growth inhibition [4]: 97.8% (active) | growth inhibition [5]: 98.4% (active) | growth inhibition [6]: 98.9% (active)
